PubChem BioAssay (NCI)
The panel holds about 83,000 compounds, 20% with a hit somewhere; the sample as a whole holds those more often.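 Assay: single dose, 48 h. Readout: percent growth (0 = no net growth; negative = cell death). Active: <10.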 A number with no mark means an inactive call. The source made the active and inactive calls.

How the values were obtained:
Assay in all cases: NCI-60 one-dose screen, 48 h (100 = growth as untreated, 0 = no growth, -100 = all killed)
Conditions in all cases: 10 µM
EKVX NSCLC = test system: EKVX NSCLC
SN12C renal = test system: SN12C renal
UO-31 renal = test system: UO-31 renal
TK-10 renal = test system: TK-10 renal
ACHN renal = test system: ACHN renal
CAKI-1 renal = test system: CAKI-1 renal
A498 renal = test system: A498 renal
CCRF-CEM leukemia = test system: CCRF-CEM leukemia
MOLT-4 leukemia = test system: MOLT-4 leukemia
SR leukemia = test system: SR leukemia
RPMI-8226 leukemia = test system: RPMI-8226 leukemia
OVCAR-8 ovarian = test system: OVCAR-8 ovarian
OVCAR-4 ovarian = test system: OVCAR-4 ovarian
SK-OV-3 ovarian = test system: SK-OV-3 ovarian
IGROV1 ovarian = test system: IGROV1 ovarian
OVCAR-3 ovarian = test system: OVCAR-3 ovarian
HS 578T breast = test system: HS 578T breast
NCI/ADR-RES ovarian = test system: NCI/ADR-RES ovarian
OVCAR-5 ovarian = test system: OVCAR-5 ovarian

| SMILES | growth (EKVX NSCLC) | growth (SN12C renal) | growth (UO-31 renal) | growth (TK-10 renal) | growth (ACHN renal) | growth (CAKI-1 renal) | growth (A498 renal) | growth (CCRF-CEM leukemia) | growth (MOLT-4 leukemia) | growth (SR leukemia) | growth (RPMI-8226 leukemia) | growth (OVCAR-8 ovarian) | growth (OVCAR-4 ovarian) | growth (SK-OV-3 ovarian) | growth (IGROV1 ovarian) | growth (OVCAR-3 ovarian) | growth (HS 578T breast) | growth (NCI/ADR-RES ovarian) | growth (OVCAR-5 ovarian) |
| --- | --- | --- | --- | --- | --- | --- | --- | --- | --- | --- | --- | --- | --- | --- | --- | --- | --- | --- | --- |
| COc1ccc(CCN2CCC(Nc3nc4ccccc4n3Cc3ccc(F)cc3)CC2)cc1 | 45.1% | 34.1% | -19.8% (active) | -6.61% (active) | 12.5% | -1.28% (active) | -9.07% (active) | -13.6% (active) | -40.7% (active) | -54.6% (active) | -20.2% (active) | -40.4% (active) | 22.4% | 44% | 41.2% | 28.3% | -40.2% (active) | 37.7% | – |
| CC(C)Cc1ccc([C@H](C)C(=O)O)cc1 | 104% | 103% | 86.5% | 100% | 108% | 93.7% | 99.1% | 102% | 90.5% | 99.9% | 115% | 107% | 115% | 119% | 116% | – | 110% | 108% | 107% |
| C=C1CCC2(C#N)[C@H]3[C@H](CC[C@@H]2C)[C@@H](C)C[C@@H](CC(C)(C)NC(=O)CN2CCC2=O)[C@H]13 (stereo partly drawn) | 52.6% | 57.1% | 47.3% | 81.4% | 65.6% | 56.4% | 92.1% | – | – | – | -11.3% (active) | 54.8% | 62.4% | 89.7% | 28.7% | 65.6% | 74.3% | – | 63.5% |
| CN(C)CCCN1c2ccccc2CCc2ccc(Cl)cc21 | 70.5% | 61.5% | 47.3% | 71.3% | 69.2% | 51.6% | 39.9% | 60.5% | 30.8% | 49.2% | 47.8% | 77.1% | 53.1% | 82.4% | 59.3% | 72.3% | 68.7% | 59.5% | 77.5% |
| CC(C)(C)OC(=O)CN1CCc2c(sc3ncnc(N/N=C/c4cccc5ccccc45)c23)C1 | 2.48% (active) | 48.4% | 3.34% (active) | 50.5% | 15.7% | 35.1% | 52.4% | – | 9.27% (active) | 18.2% | – | 35.6% | 54.5% | 67.4% | 30.1% | 39.9% | 21.5% | 7.91% (active) | 31.1% |
| CN1C(C(=O)Nc2ccccn2)=C(O)c2sc(Cl)cc2S1(=O)=O | 102% | 103% | 78.8% | 104% | 100% | 92.4% | 90.1% | 87.4% | 110% | 96.1% | 94.5% | 95.9% | 106% | 104% | 99.6% | 105% | 98.5% | 95.4% | 104% |
| CCOC(=O)c1sc2ncnc(Nc3ccc4c(cnn4C(=O)Nc4ccccc4)c3)c2c1C | 84.3% | 61.3% | 87.6% | 78.6% | 87.6% | 83.9% | – | – | 91% | 27.9% | – | 51.7% | -1.84% (active) | 73.2% | 87.1% | 67.8% | 41.6% | 49.2% | 98.9% |
| CCCCCC(=O)O[C@]1(C(C)=O)CCC2C3CCC4=CC(=O)CC[C@]4(C)C3CC[C@@]21C (stereo partly drawn) | 27.1% | 21.5% | 18.1% | 40.4% | 24% | 18.6% | 19.4% | 21% | -23.1% (active) | 2.49% (active) | -12.4% (active) | 24.4% | 18.4% | 64.3% | 33.4% | – | 54.9% | 12.9% | 74% |
| N#CC1=CC2CN(Cc3ccccc3)C1C1C(=O)N(c3ccccc3)C(=O)C21 (stereo not drawn) | 94.7% | 100% | 74.7% | 96.2% | 103% | 101% | – | 97.2% | 89.5% | – | – | 98.2% | 93.2% | 97% | 103% | 111% | 101% | 91.6% | 101% |
| O=C(CN1CCN(C(=O)c2ccccc2)CC1)Nc1ccccc1SCc1ccccc1 | 72.3% | 77.9% | 52.2% | 82.2% | 80.8% | 71.8% | 86.6% | – | 74.1% | 71% | 68.3% | 87.3% | 77.2% | 89.5% | 84.2% | 91.5% | 83.9% | 78.4% | 96.4% |
| CC1OC2CC(=O)OC2C2=C1C(=O)c1c(O)c3c(c(O)c1C2=O)C1CC(O)C3(O)C(C)O1 (stereo not drawn) | 13.1% | -33% (active) | 1.82% (active) | -16.6% (active) | -16.2% (active) | 8.24% (active) | -18.1% (active) | – | -21.7% (active) | – | -6.28% (active) | 5.64% (active) | -99.6% (active) | 8.13% (active) | -36.7% (active) | -34.1% (active) | -12.3% (active) | 1.39% (active) | -47.3% (active) |
| Cc1nc2n(c(=O)c1CCN1CCC(c3noc4cc(F)ccc34)CC1)CCC[C@@H]2O | 92.8% | 101% | 80% | 109% | 95.9% | 102% | 80.5% | -3.98% (active) | 96.9% | 93.8% | 111% | 97.5% | 105% | 103% | 105% | 106% | – | 97.2% | 88.6% |
| COc1cc(-c2ccc[nH]2)[nH]c1/C=C1\N=C(C)C(C(=O)NC(C)C)=C1C | 35.4% | 38.3% | -35% (active) | 17.7% | 12.6% | 20% | 67.7% | – | -14.2% (active) | -15.5% (active) | – | 14.7% | 23.5% | 50.7% | 34% | 19.5% | 39.1% | 17.6% | 43.2% |
| COc1ccc(-c2nn(-c3cccc(Cl)c3)cc2-c2cc(-c3ccccc3)[nH]c(=O)c2C#N)cc1 | 57.2% | 67.7% | 24.7% | -12.8% (active) | 11% | 40.8% | – | 91.7% | 79.6% | 64.8% | – | 26.3% | 31% | -47.3% (active) | 49.4% | 25.8% | 23.5% | 37.8% | 94.1% |
| O=C1/C=C/[C@@H](O)[C@@H]2C[C@@H](O)C[C@H]2/C=C/CCC[C@H](CCc2ccc(C(F)(F)F)cc2)O1 | 3.27% (active) | 1.34% (active) | 1.2% (active) | -40% (active) | 8.15% (active) | 8.3% (active) | -29.7% (active) | -11% (active) | -21.5% (active) | 1.16% (active) | -8.16% (active) | 2.31% (active) | 9.39% (active) | 12.5% | 5.99% (active) | – | 27.8% | 3.21% (active) | 13.6% |
| NS(=O)(=O)Oc1ccc(NC(=O)C2CCCCCC2)cc1 | 85.1% | 99.1% | 82.1% | 105% | 97.3% | 87.4% | 122% | 89.4% | 104% | 98.5% | 102% | 98.8% | 107% | 99% | 103% | 102% | 108% | 103% | – |
| C[C@H]1[C@H](OC(=O)CCC(=O)O)O[C@@H]2O[C@]3(C)CC[C@H]4[C@H](C)CC[C@@H]1[C@@]24OO3 | 29.2% | 33.3% | 9.64% (active) | 46.8% | 27% | 16.7% | 80.6% | 39.7% | 14.8% | -2.25% (active) | 25.8% | 23.4% | 37.6% | 92.9% | 54.5% | 30.8% | 47.2% | 23.6% | 44.3% |
